ST2 IL33 inh – inhibitors of human ST2 (IL1RL1) binding to IL-33; Q01638; AlphaLISA ST2-Fc/biotin-IL-33 interaction, 1 h; inhibition, % for hits at 17 µM; hit rate 2.3% among 78,000; in the data active = inhibition above about 30%
Target sequence (Q01638 whole entry, looked up): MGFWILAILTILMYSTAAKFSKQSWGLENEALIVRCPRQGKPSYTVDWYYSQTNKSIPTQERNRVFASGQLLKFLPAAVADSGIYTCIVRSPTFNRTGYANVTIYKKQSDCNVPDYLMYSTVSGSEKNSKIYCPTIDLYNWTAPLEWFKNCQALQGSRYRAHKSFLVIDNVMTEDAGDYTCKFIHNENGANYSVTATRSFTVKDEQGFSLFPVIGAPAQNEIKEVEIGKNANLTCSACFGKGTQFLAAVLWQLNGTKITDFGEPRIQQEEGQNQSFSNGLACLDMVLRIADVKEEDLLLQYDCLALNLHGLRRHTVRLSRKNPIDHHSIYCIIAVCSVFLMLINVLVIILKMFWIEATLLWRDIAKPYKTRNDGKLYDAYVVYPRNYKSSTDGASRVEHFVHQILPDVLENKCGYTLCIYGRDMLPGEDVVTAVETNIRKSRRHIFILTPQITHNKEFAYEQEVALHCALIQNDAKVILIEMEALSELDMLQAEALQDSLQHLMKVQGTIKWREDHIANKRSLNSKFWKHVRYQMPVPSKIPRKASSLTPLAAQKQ
Starred values were filed as active, the others as inactive; i = inactive; ! = repeats disagree. Only a selection was taken, and hits are over-represented in it overall.

SMILES	ST2 IL33 inh
O=C(NCCN1CCOCC1)c1c[nH]c2ccc(S(=O)(=O)Nc3ccccc3F)cc2c1=O	i
Cc1ccccc1OCC(=O)Nc1ccccc1I	i
CSc1nc2n(n1)C(c1ccc([N+](=O)[O-])cc1)C1=C(CC(C)(C)CC1=O)N2 (configuration not stated)	i
Cc1ccc2nc(-c3ccc(C)o3)c(Nc3ccc4c(c3)OCCO4)n2c1	i
O=C(Nc1nc2ccc(C(=O)N3CCCCC3)cc2s1)c1cccs1	i
COc1cccc(C2NC(=O)NC(C)=C2C(=O)Nc2ccc(F)c(F)c2)c1OC (configuration not stated)	i
Cc1cccc2[nH]c(-c3ccc(NC(=O)c4ccc(N)cc4)cc3)nc12	i
CN(C)c1ccc(C(O)(c2ccc(N(C)C)cc2)c2ccc(N(C)C)cc2)cc1	97%*
O=c1oc(-c2ccc(F)cc2)nc2ccc(Br)cc12	i
CC(Cc1ccsc1)n1ccnc1-c1ccc(-n2ccnc2)cc1 (configuration not stated)	i
COc1cc(C2C(C#N)=C(N)OC3=C2C(=O)CC(c2ccccc2)C3)cc(OC)c1OC (configuration not stated)	i
COc1ccc(C)c2c(O)c(CC=C(C)C)c(=O)oc12	i
COc1cc(C=O)ccc1OC(=O)N1CCOCC1	i
COc1ccc(C(CC(=O)N2CCN(c3cnccn3)CC2)c2ccccc2)cc1 (configuration not stated)	i
N=C1S/C(=C\c2ccc(O)cc2)C(=O)N1c1ccc(F)cc1	i
COc1ccc(C2CC(c3ccc(Br)cc3)=NN2S(=O)(=O)c2ccccc2)cc1 (configuration not stated)	34%*
Cc1cc(Br)cc(C)c1OCCOCCN1CCN(C)CC1	i
O=C(Nc1cccc(-c2ccc(F)cc2)c1)C1CCCN(C(=O)c2cccs2)C1 (configuration not stated)	i
CCN1CCCC1CNC(=O)C1(O)c2ccccc2NC(=O)N1c1c(F)cccc1F (configuration not stated)	i
COc1cc(C2Nc3ccc(Cl)cc3C(c3ccccc3)O2)cc(OC)c1OC (configuration not stated)	i
CCCNC(=O)COc1ccc(Cl)c(C)c1	i
CCOc1cc2c(cc1OCC)C1C(C(=O)NC3CCCC3)c3ccccc3C(=O)N1CC2 (configuration not stated)	i
O=C(c1ccc(Br)cc1)N(c1ccc(Br)cc1)C1C=CS(=O)(=O)C1 (configuration not stated)	i
Cc1ccccc1-n1c(N)c(C#N)c2nc3ccccc3nc21	30%*
Cc1ccccc1N1CCN(C2CCCN(C(=O)Cn3nc4ccccc4n3)C2)CC1 (configuration not stated)	i
SMILES	ST2 IL33 inh
O=C1C=C(Nc2ccc(O)cc2)C(=O)c2ccccc21	42%*
Cc1ccc(N2NC(=O)/C(=C/c3ccc(Cl)c([N+](=O)[O-])c3)C2=O)cc1C	i
O=C(c1ccc([N+](=O)[O-])cc1)N1CCN(c2ccccc2F)CC1	i
Cc1ccc2[nH]c(CN(C)Cc3nc(-c4cccnc4)no3)nc2c1C	i
COc1ccc(NC(=O)COc2ccc(Cl)c(C)c2)cc1OC	i
COc1ccc(N2C(=O)C(O)=CC2(OC)c2ccccc2)cc1 (configuration not stated)	45%*
O=C(c1cc2ccccc2oc1=O)N1CC[C@H]2CC[C@@H](C1)N2	i
CC(=O)c1ccc(N2CCN(C(=O)CCS(=O)(=O)c3cccs3)CC2)cc1	i
Cc1ccc(N2C(=O)C3N=NN(CC(=O)Nc4ccc(Cl)cc4Cl)C3C2=O)cc1 (configuration not stated)	i
O=C(NCc1cnn2ccccc12)c1cnc2ccccn12	i
COc1ccc(-n2nc(C(=O)O)c3ccccc3c2=O)c(OC)c1	i
COc1cc2c(cc1O)CCN(C(=O)C1COc3ccccc3O1)C2C (configuration not stated)	i
COc1ccc(S(=O)(=O)Nc2cc(C)ccc2C)cc1	i
CCc1ccccc1C(=O)N1CCNCC1C(=O)N1CCOCC1 (configuration not stated)	i
CCOc1ccc(C2=C(CN3CCOCC3)C(c3ccccc3)c3ccccc3O2)cc1 (configuration not stated)	31%*
CN(C)CCNc1cc(-c2ccc(Cl)cc2F)c2cc[nH]c2n1	30%*
O=C(CC1=CCCCC1)N1CCc2c([nH]c3ccccc23)C1c1ccccn1 (configuration not stated)	i
Cc1ccccc1-n1cc(-c2ccnc(NC3CCNCC3)n2)cn1	i
O=C1CC(c2cccs2)CC2=C1C(c1cc(F)ccc1F)Nc1ccccc1N2 (configuration not stated)	i
Nc1nc2n(n1)C(c1ccccc1)CC(c1ccccc1)N2 (configuration not stated)	i
O=C(Cc1c(C(=O)O)[nH]c2ccc(Cl)cc12)NCCC1=CCCCC1	i
COc1ccc(/C=c2\sc3nc(-c4ccc(OC(C)C)cc4)nn3c2=O)c(OC)c1	i
Cc1[nH]nc(NN)c1Cl	55%*
Cc1ccc(-c2nc(S(=O)(=O)c3ccc(C)cc3)c(N3CCOCC3)o2)cc1	i
CC1=C(C(=O)OC2CCCCC2)C(c2ccc(F)cc2)n2nnnc2N1 (configuration not stated)	i
SMILES	ST2 IL33 inh
COc1ccc(/C=C(\C)c2nc(C)c(-c3ccccc3)c(=O)[nH]2)cc1	i
O=C(O)c1cccc2c1NC(c1ccc(F)cc1)C1CC=CC21 (configuration not stated)	50%*
Cn1c(=O)cc2c3c(c(Nc4ccccc4)ccc31)C(=O)c1ccccc1-2	40%*
COc1cccc(C2C3=C(CC(C)(C)CC3=O)Nc3nc(SCc4ccccc4)nn32)c1 (configuration not stated)	i
Brc1cc(Br)c2nc(-c3ccccc3)cn2c1	i
Oc1ccc(Nc2nc(-c3ccccn3)cs2)cc1	i
O=C(c1cn(Cc2ccccc2Cl)nn1)N1CCN(c2ccccc2O)CC1	i
Oc1oc(-c2ccc(Br)cc2)nc1C=Nc1ccc(Cl)cc1Cl	i
O=[N+]([O-])c1cccc(/C=C/c2ccccn2)c1	37%*
Cc1ccc(-c2noc(COc3ccccc3Cl)n2)cc1	i
c1ccc2c3c([nH]c2c1)CN(Cc1ccc2c(c1)OCO2)CC3	i
CCC(=O)N1N=C(C)CC1(O)c1cccnc1 (configuration not stated)	i
COC(=O)[C@@H]1Cc2ncn(C)c2CN1S(=O)(=O)c1ccc(C#N)cc1	i
CCCc1nc(N2CCCC(c3cc(=O)[nH]cn3)C2)c2cnn(C)c2n1 (configuration not stated)	i
CSCC(=O)N[C@H]1CCN2C(=O)N(c3ccc(C(C)C)cc3)C(=O)[C@@H]2C1	52%*
CC(=O)Nc1ccc(C(=O)NCCc2ccc(F)cc2)cc1	i
